Compound activity: PubChem, several laboratories
NALP1 yeast inh: NALP1 inflammasome inhibitors in reconstituted yeast, colorimetric, S. cerevisiae, triplicate retest. S. cerevisiae NALP1/ASC/caspase-1 growth, X-gal OD620, 72 h. inhibition, % at 10 µM. 280,000 compounds, 0.61% hits. AID 2071, 2009; in the data active = inhibition mostly above about 24%, no sharp cut-off; inactive = mostly below about 32%
PolyA inhibitor: polyadenylation inhibitors in yeast reporter cells, primary screen, luminescence, S. cerevisiae; activity score, % at 12 µM; 300,000 compounds, 0.02% hits; AID 1875, 2009; S. cerevisiae SKY197-pL101 polyadenylation reporter, beta-gal luminescence; efflux-impaired pdr1/pdr3 knockout yeast; score 100 = 6 SD above DMSO;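 active = lowest replicate activity score at least 50, where 100 means six control SD above control mean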;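 also: yeast exposed to compound for 9 h at 30 °C; higher score means more reporter readthrough which indicates perturbed polyadenylation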
A3G deaminase: APOBEC3G DNA deaminase inhibitors, primary screen, biochemical, fluorescence, single-stranded DNA substrate, uHTS; recombinant A3G, ssDNA deamination FAM/TAMRA fluorescence; inhibition, % at 20 µM; 330,000 compounds, 0.28% hits; AID 493012, 2011;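 active = inhibition of at least 40% at 20 µM, with no more than 30% in the related APOBEC3A deaminase screen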;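 also: plate controls were DMSO wells with A3G for no effect and wells lacking A3G enzyme for full effect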
Target sequence (Q9HC16 whole entry, looked up): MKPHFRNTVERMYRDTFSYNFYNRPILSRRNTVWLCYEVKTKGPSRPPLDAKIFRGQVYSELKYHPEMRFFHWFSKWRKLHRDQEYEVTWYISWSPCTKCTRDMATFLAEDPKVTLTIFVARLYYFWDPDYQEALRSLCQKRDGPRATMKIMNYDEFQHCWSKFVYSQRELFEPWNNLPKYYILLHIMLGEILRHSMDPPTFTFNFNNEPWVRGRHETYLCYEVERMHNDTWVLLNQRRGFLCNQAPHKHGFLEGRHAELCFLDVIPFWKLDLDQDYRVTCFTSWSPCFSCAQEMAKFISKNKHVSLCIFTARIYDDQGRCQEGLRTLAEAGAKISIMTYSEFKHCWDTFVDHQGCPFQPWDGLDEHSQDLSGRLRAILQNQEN
A3A deaminase: APOBEC3A ssDNA deaminase inhibitors, primary screen, selectivity assay for APOBEC3G inhibitor project, biochemical, FAM/TAMRA oligo cleavage fluorescence; AID 493011, 2011; DNA dC->dU-editing enzyme APOBEC-3A (Homo sapiens), P31941; inhibition, % at 20 µM; recombinant A3A, FAM/TAMRA ssDNA deamination fluorescence; 330,000 compounds, 0.41% hits;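 active = at least 40% inhibition at 20 µM here, with at most 30% in a related deaminase screen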;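 also: plate controls were A3A with DMSO for no effect and wells lacking A3A enzyme for full effect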
APOBEC3G confirm: APOBEC3G deaminase inhibitor retest, confirmation, biochemical, fluorescence, single-stranded DNA substrate, single concentration. shares compounds with A3G deaminase. recombinant A3G ssDNA deaminase, UDG/FAM-TAMRA fluorescence. inhibition, % at 20 µM. 890 compounds, 72% hits;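 active = inhibition reaching a set limit in any replicate at 20 µM, the limit being 80% of the first screen's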
UDG A3G counter: E. coli UDG inhibitors, confirmation, counter-screen for APOBEC3G inhibitor project, biochemical, single concentration, fluorescence, FAM/TAMRA oligo. shares compounds with A3G deaminase. UDG counterscreen. inhibition, % at 20 µM. 710 tested, under 10 active. AID 504715, 2011;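 active = compounds giving 40% or more inhibition at 20 µM in any one of the three replicates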;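 also: plate controls were DMSO wells with UDG and oligo for no effect and DMSO wells lacking both for full effect; inhibitors lower the FAM signal released by uracil excision and alkaline cleavage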
Numbers without * were called inactive; nt = no result shown. In the library only some 1.2% were active in any assay of this set; here they are far more common.

SMILES	NALP1 yeast inh	PolyA inhibitor	A3G deaminase	A3A deaminase	APOBEC3G confirm	UDG A3G counter
O=C1C2CCCN2C(c2cccs2)N1c1ccccn1 (stereo unspecified)	17.5	16.9	88.9*	-0.4	15.8	-3.2
NC(N)=Nc1ccc2[nH]c3c(c2c1)C[C@@]1(O)[C@H]2Cc4ccc(O)c5c4[C@@]1(CCN2CC1CC1)[C@H]3O5	nt	nt	83.9*	15.8	96.8*	-1.4
C/C(=N\NC(=O)c1ccccc1)c1c(O)n(Cc2ccccc2)c(=O)[nH]c1=O	nt	5.3	-6.2	0.9	nt	nt
COC(=O)C1=C(c2ccc(-c3ccccc3)c(F)c2)C[C@@H]2CC[C@H]1N2C(=O)NCCCOC(C)C	nt	nt	-4.3	2.1	nt	nt
COc1ccc(CN2C(=O)NC(=O)/C(=C\c3cc(OC)c(OC)c(OC)c3)C2=O)cc1	-5.2	-3.8	-3.9	0.0	nt	nt
